Laboratory results: PubChem BioAssay
Unmarked numbers belong to inactive results. No rule for the calls is given here.

What follows are compounds tested against Pantothenate synthetase (Mycobacterium tuberculosis (strain ATCC 25618 / H37Rv)) (UniProt P9WIL5) (assay: Recombinant Mtb pantothenate synthetase (PanC) inhibitors, coupled enzyme, confirmatory (AID 375;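 also: 0% = full reaction with vehicle and 100% = no enzyme background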)). Settings: coupled enzyme assay; at 10 µM, hits give high values.
Sequence of Pantothenate synthetase (Mycobacterium tuberculosis (strain ATCC 25618 / H37Rv)) (P9WIL5 whole entry, looked up): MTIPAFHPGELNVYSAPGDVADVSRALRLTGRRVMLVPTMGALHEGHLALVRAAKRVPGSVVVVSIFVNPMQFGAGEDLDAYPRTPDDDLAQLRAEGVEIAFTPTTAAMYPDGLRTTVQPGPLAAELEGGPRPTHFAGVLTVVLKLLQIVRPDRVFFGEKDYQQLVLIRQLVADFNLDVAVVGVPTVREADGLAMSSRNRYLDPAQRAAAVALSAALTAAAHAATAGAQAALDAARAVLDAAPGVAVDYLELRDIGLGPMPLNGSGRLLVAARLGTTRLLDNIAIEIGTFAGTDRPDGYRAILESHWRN
For `Cc1cc(C)n(CCc2nc(-c3cccs3)cs2)n1`, the inhibition was 2%. For `Cc1ccc(-c2noc(CCC(=O)N3CCN(c4cccc(C(F)(F)F)c4)CC3)n2)cc1`, the inhibition was 0%. `COC(=O)Cc1c(C)c2ccc(OCC(=O)N3CCOCC3)cc2oc1=O` showed an inhibition of 0%. `O=S(=O)(c1ccc(S(=O)(=O)N2CCN3CCCC3C2)cc1)N1CCCC1` (stereo not given) gave an inhibition of 0%. Work on `Cc1ccc(-c2nnc3ccc(SCC(=O)NCc4ccco4)nn23)cc1` yielded an inhibition of 0%. In the case of `CN(CCNC(=O)c1ccc(N2CCCC2=O)cc1)CCc1ccccc1`, the inhibition is reported as 0%. `N#C/C(=C(/O)COC(=O)CCC1CCCCC1)c1nc2ccccc2[nH]1` showed an inhibition of 6%. For `CCOC(=O)N1CCN(C(=O)C2CC(=O)N(Cc3ccc(OC)cc3)C2)CC1` (stereo not given), the inhibition was 3%. With `CCc1nnc2c3cnn(-c4ccccc4)c3ncn12` the inhibition was 0%. `Cc1nnc(SCCn2c(Br)nc3c2c(=O)n(C)c(=O)n3C)s1` gave an inhibition of 1%. For `COc1ccc(N2CCN(CCCNC(=O)CC3Oc4ccc(C)cc4NC3=O)CC2)cc1` (stereo not given), the inhibition was 0%. For `COc1ccc(OC)c(C2C(C(=O)Nc3cccnc3)=C(C)NC3=C2C(=O)CCC3)c1` (stereo not given), the inhibition was 0%. `COc1cccc(OC)c1C(=O)N1CCN(S(=O)(=O)c2ccccc2)CC1` gave an inhibition of 0%. With `COC(=O)c1cc(Oc2ccc(C(=O)OC)cc2N)cc(C(=O)OC)c1` the inhibition was 0%. In the case of `O=C(CSc1nc2ccccc2c(=O)n1Cc1ccco1)NCc1ccccc1`, the inhibition is reported as 2%. In the case of `COc1cccc(CNc2cccc3cccnc23)c1O`, the inhibition is reported as 0%. Work on `N#Cc1cnc(SCC(=O)Nc2ccccc2C(F)(F)F)nc1N` yielded an inhibition of 4%. Compound `COc1cc(C(=O)Nc2ccc(-n3cnnn3)c(C)c2)cc(OC)c1OC` has an inhibition of 0%. In the case of `Cc1cc(=O)oc2c(CN3CCN(C)CC3)c(O)c(Cl)cc12`, the inhibition is reported as 7%. Compound `Cn1c(=O)c2c(-c3ccccc3)n(CCCN3CCOCC3)cc2n(C)c1=O` has an inhibition of 0%. `O=C(CN1CCSCC1)N1CCc2[nH]c3ccc(Br)cc3c2C1` showed an inhibition of 0%. `COC(=O)C1C2C=CC3(CN(CC4CCCO4)C(=O)C13)O2` (stereo not given) showed an inhibition of 0%. With `CC(C)C(CO)NC(=O)CC(=O)NC(CO)C(C)C` (stereo not given) the inhibition was 2%. `O=C(NCCN1CCOCC1)c1ccc2c(c1)N(Cc1ccccc1F)C(=O)CS2` was tested, and the inhibition was 0%. Compound `Cc1ccnc(NC(=O)C2CCC(CNc3c(N4CCCC4)c(=O)c3=O)CC2)c1` (stereo not given) has an inhibition of 0%. For `O=C(O)C(c1ccccc1)N1CCCC1` (stereo not given), the inhibition was 0%. For `COc1cc(C2C(C#N)=C(N)OC3=C2C(=O)CC(C)(C)C3)ccc1OC(=O)N1CCOCC1` (stereo not given), the inhibition was 5%. In the case of `CC1(C)Cc2noc(N)c2C(C)(C)N1OC(=O)c1cccs1`, the inhibition is reported as 0%. In the case of `Cc1cccc(OCC(=O)Nc2ccc(N3CCCC3)cc2)c1C`, the inhibition is reported as 0%. `Cc1nc2sc(C(c3cccs3)N3CC(C)CC(C)C3)c(O)n2n1` (stereo not given) showed an inhibition of 0%. `Cc1nc(SCC(=O)CC(=O)OC(C)C)c(C#N)c(C)c1C` gave an inhibition of 0%. Work on `CCN(CC)CCOC(=O)C(c1ccccc1)c1ccccc1` yielded an inhibition of 0%. With `O=C(CN1C(=O)NC(Cc2ccccc2)C1=O)Nc1ccccc1` (stereo not given) the inhibition was 0%. Compound `CCc1cccc(NC(=O)CN(C)S(=O)(=O)c2cccc3nsnc23)c1` has an inhibition of 12%. `O=C(C1CC1(c1ccccc1)c1ccccc1)N1CCOCC1` (stereo not given) was tested, and the inhibition was 0%. Compound `O=C1CCn2nc(-c3ccc(Cl)cc3)cc2N1` has an inhibition of 0%. Compound `CN(C)CCOC(c1ccccc1)c1ccccc1` (tested in a mixture with another compound) has an inhibition of 0%. Work on `Cc1nc2ccc(CCO)cc2s1` yielded an inhibition of 0%. In the case of `CN(CC(=O)Nc1ccccc1Cl)C(=O)COC(=O)CNC(=O)c1ccc(Br)o1`, the inhibition is reported as 0%. With `CCN(CC)C(=O)CSc1nc2ccc(NC(=O)CSc3nccn3C)cc2s1` the inhibition was 7%.
